Results: PubChem BioAssay (NCI)
The panel holds about 83,000 compounds, 20% with a hit somewhere; the sample as a whole holds those more often.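 Negative percent growth values reflect cell death: -40 means 40% of the cells present at the start died, and -100 means all died.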 The source made the active and inactive calls. Rule for the calls: active = growth percent below 10; inactive = the rest.

Key:
Assay in all cases: NCI-60 one-dose screen, 48 h (100 = growth as untreated, 0 = no growth, -100 = all killed)
Details in all cases: 10 µM unless noted
NCI-H23 lung = test system: NCI-H23 lung
NCI-H226 lung = test system: NCI-H226 lung
NCI-H322M lung = test system: NCI-H322M lung
HOP-62 NSCLC = test system: HOP-62 NSCLC
NCI-H460 lung = test system: NCI-H460 lung
HOP-92 NSCLC = test system: HOP-92 NSCLC
NCI-H522 lung = test system: NCI-H522 lung
A549/ATCC NSCLC = test system: A549/ATCC NSCLC
786-0 renal = test system: 786-0 renal
COLO 205 colon = test system: COLO 205 colon
DU-145 prostate = test system: DU-145 prostate
K-562 leukemia = test system: K-562 leukemia
MALME-3M melanoma = test system: MALME-3M melanoma
MDA-MB-231 breast = test system: MDA-MB-231 breast
RXF 393 renal = test system: RXF 393 renal
SF-268 CNS = test system: SF-268 CNS
SF-295 CNS = test system: SF-295 CNS
SF-539 CNS = test system: SF-539 CNS
UACC-257 melanoma = test system: UACC-257 melanoma
M14 melanoma = test system: M14 melanoma

Measured: growth

Cc1ccc(-n2c(=S)[nH]c3sc4c(c3c2=O)CCC(=O)C4)cc1
inactive: NCI-H23 lung 68.7% | NCI-H226 lung 83.4% | NCI-H322M lung 89.5% | HOP-62 NSCLC 63.6% | NCI-H460 lung 17.2% | HOP-92 NSCLC 57% | NCI-H522 lung 10.2% | A549/ATCC NSCLC 51.8% | 786-0 renal 29.5% | COLO 205 colon 81.6% | DU-145 prostate 37.8% | K-562 leukemia 17% | MALME-3M melanoma 50.9% | MDA-MB-231 breast 54.6% | RXF 393 renal 23.8% | SF-268 CNS 48.2% | SF-295 CNS 47.9% | SF-539 CNS 11.8% | UACC-257 melanoma 54.5% | M14 melanoma 25.9%

C/C(=N\NC(=O)c1ccccc1O)c1cccc(/C(C)=N/NC(=O)c2ccccc2O)n1
active: SF-295 CNS 7.95% | SF-539 CNS -24.4%
inactive: NCI-H23 lung 44.4% | NCI-H226 lung 50% | NCI-H322M lung 38.7% | HOP-62 NSCLC 30.3% | NCI-H460 lung 21.3% | HOP-92 NSCLC 43.5% | NCI-H522 lung 61.4% | A549/ATCC NSCLC 54.6% | 786-0 renal 33.6% | COLO 205 colon 35.2% | DU-145 prostate 55.8% | K-562 leukemia 57.2% | MALME-3M melanoma 20.9% | MDA-MB-231 breast 52.7% | RXF 393 renal 93.7% | SF-268 CNS 31.8% | UACC-257 melanoma 87.6% | M14 melanoma 48.6%

COc1ccc2c(c1)[n+]([O-])c(C(=O)/C=C/C=C(\Cl)c1cc(OC)c(OC)c(OC)c1)c(C)[n+]2[O-]
inactive: NCI-H23 lung 79.7% | NCI-H226 lung 103% | NCI-H322M lung 87.5% | NCI-H460 lung 102% | HOP-92 NSCLC 61.3% | NCI-H522 lung 56.6% | A549/ATCC NSCLC 98.4% | 786-0 renal 61.4% | COLO 205 colon 127% | DU-145 prostate 96.7% | K-562 leukemia 110% | MALME-3M melanoma 61.5% | MDA-MB-231 breast 74.9% | RXF 393 renal 47.8% | SF-268 CNS 47.1% | SF-295 CNS 21.3% | SF-539 CNS 66.8% | UACC-257 melanoma 108% | M14 melanoma 102%
active: HOP-62 NSCLC -3.57%

COc1ccc(C2c3sc4c(F)cccc4c3Oc3nc[nH]c(=O)c32)cc1 (stereo not given)
inactive: NCI-H23 lung 78.4% | NCI-H226 lung 66.6% | NCI-H322M lung 68.6% | HOP-62 NSCLC 79.5% | NCI-H460 lung 82.7% | HOP-92 NSCLC 59.4% | NCI-H522 lung 80.1% | A549/ATCC NSCLC 88.8% | 786-0 renal 91.8% | COLO 205 colon 108% | DU-145 prostate 98.2% | K-562 leukemia 72.2% | MALME-3M melanoma 94.4% | MDA-MB-231 breast 72.7% | RXF 393 renal 72.3% | SF-268 CNS 82% | SF-295 CNS 88% | SF-539 CNS 77.4% | UACC-257 melanoma 105% | M14 melanoma 91.4%

COC(=O)c1ccc2c(c1)C(=O)c1c-2n(CCCN)c(=O)c2cc([N+](=O)[O-])ccc12
active: NCI-H23 lung -53.8% | NCI-H226 lung -73.4% | NCI-H322M lung -84.3% | HOP-62 NSCLC -93.2% | NCI-H460 lung -100% | HOP-92 NSCLC -88.1% | NCI-H522 lung -78.2% | A549/ATCC NSCLC -94% | 786-0 renal -98.5% | COLO 205 colon -100% | DU-145 prostate -100% | K-562 leukemia -100% | MALME-3M melanoma -96.9% | MDA-MB-231 breast -100% | RXF 393 renal -87.5% | SF-268 CNS -87.2% | SF-295 CNS -77.4% | SF-539 CNS -94.2% | UACC-257 melanoma -96.1% | M14 melanoma -100%

CC(C)OC(=O)c1ccc2[nH]c(O)c(C(=Nc3ccc(N(C)C(=O)CN4CCN(C)CC4)cc3)c3ccccc3)c2c1
active: NCI-H23 lung -59.9% | NCI-H322M lung -6.59% | HOP-62 NSCLC -68.8% | NCI-H460 lung -57.9% | HOP-92 NSCLC 1.36% | NCI-H522 lung -60.6% | A549/ATCC NSCLC -46.7% | 786-0 renal -92.4% | COLO 205 colon -59.4% | DU-145 prostate -23% | K-562 leukemia -15.2% | MALME-3M melanoma -85% | MDA-MB-231 breast -71.4% | RXF 393 renal -96.8% | SF-268 CNS -32.7% | SF-295 CNS -26.9% | SF-539 CNS -95.6% | UACC-257 melanoma -64.9% | M14 melanoma -85.1%
inactive: NCI-H226 lung 20.1%

O=C(CN1C(=O)CCC1=O)Nc1ncc(Cc2ccc(F)cc2)s1
inactive: NCI-H23 lung 98.6% | NCI-H226 lung 95.9% | NCI-H322M lung 102% | HOP-62 NSCLC 105% | NCI-H460 lung 106% | HOP-92 NSCLC 99.9% | NCI-H522 lung 99% | A549/ATCC NSCLC 108% | 786-0 renal 101% | COLO 205 colon 113% | DU-145 prostate 106% | K-562 leukemia 98.5% | MALME-3M melanoma 99.8% | MDA-MB-231 breast 97.4% | RXF 393 renal 109% | SF-268 CNS 91.2% | SF-295 CNS 99.3% | SF-539 CNS 98.7% | UACC-257 melanoma 98.5% | M14 melanoma 103%
